High-throughput results from PubChem BioAssay.
SKKanGAS inh: blocks kanamycin growth of S. pyogenes SKKanGAS strain | BacTiter-Glo, 6 h | inhibition, % at 7.5 µM | hit rate 1.3% among 300,000 | AID 1662;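 active = mean replicate score, as percent of positive control median, at least 50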;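 note: strain carries kanamycin resistance gene driven by streptokinase promoter and grows in 40 µg/ml kanamycin; loss of luminescence reflects streptokinase promoter inhibition or plain growth inhibition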
tim23-1 inh: inhibits growth of tim23-1 mutant yeast | hit rate 1.3% among 330,000 | AID 463212 | inhibition, % at 20 µM | S. cerevisiae tim23-1 growth, BacTiter-Glo luminescence, 24 h;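 active = growth inhibition of the mutant yeast at or above 50%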;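 note: temperature-sensitive mutant grown at 25 °C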
PfHsp90 yeast 2: growth inhibition of yeast expressing Plasmodium Hsp90 | S. cerevisiae expressing PfHsp90, BacTiter-Glo ATP, 48 h; yeast lacking PDR1 and PDR3 efflux regulators | inhibition, % at 9.4 µM | hit rate 0.32% among 310,000 | AID 504621;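 active = every replicate shows inhibition above about 80%, whatever the replicate mean, limit read from the data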
V-ATPase pHluor: regulators of yeast V-ATPase proton transport. hit rate 0.37% among 350,000. response, % at 10 µM. S. cerevisiae, pHLuorin cytosolic pH fluorescence; in the data active = response mostly above about 7.3%, no sharp cut-off; inactive = mostly below about 5.4%; note: actives read high
TIM10 inh: inhibits growth of TIM10 yeast strain | inhibition, % at 10 µM | AID 463195 | S. cerevisiae TIM10 strain growth, BacTiter-Glo luminescence, 24 h | hit rate 1.4% among 330,000;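 active = inhibition of 40% or more at the single tested concentration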;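 note: wild-type TIM10 isogenic control strain grown at permissive 25 °C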
tim10-1 inh: inhibits growth of tim10-1 mutant yeast; S. cerevisiae tim10-1 ts strain growth, BacTiter-Glo, 24 h; inhibition, % at 20 µM; hit rate 2.2% among 330,000;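 active = inhibition of at least 40%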;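 note: mutant grown at 25 °C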
tim10 confirm: TIM10 yeast growth inhibition, confirmed | inhibition, % at 10 µM | hit rate 63% among 4,600 | AID 463215 | S. cerevisiae tim10 strain growth, BacTiter-Glo luminescence, 24 h | shares compounds with TIM10 inh;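 active = inhibition of yeast growth at or above a set limit in either of two replicates at 10 µM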; note: this counterscreen used the strain with wild-type TIM10
Hits are given with their value. Hits are enriched below; roughly 4.6% of the tested compounds scored in any of these assays.

CSc1ccccc1NC(=S)Nc1cccc(C(F)(F)F)c1 was read as SKKanGAS inh inactive, tim23-1 inh inactive, PfHsp90 yeast 2 inactive, V-ATPase pHluor inactive, TIM10 inh inactive and tim10-1 inh inactive.
Screening CCc1ccc(OCC(=O)Nc2ccc3oc(=O)ccc3c2)cc1 returned SKKanGAS inh inactive, tim23-1 inh inactive, PfHsp90 yeast 2 inactive, V-ATPase pHluor inactive, TIM10 inh inactive and tim10-1 inh inactive.
For CC(NCC1(N2CCOCC2)CCCCC1)C(=O)Nc1ccc(Cl)cc1Cl (stereo not drawn) the results were SKKanGAS inh inactive, tim23-1 inh inactive, PfHsp90 yeast 2 inactive, V-ATPase pHluor inactive, TIM10 inh inactive and tim10-1 inh inactive.
For COc1cc2c(cc1OC)n(CC(=O)NC1CCCCCC1)n1c(C)cc(=O)nc21 the results were SKKanGAS inh inactive, tim23-1 inh inactive, PfHsp90 yeast 2 inactive, V-ATPase pHluor inactive, TIM10 inh inactive and tim10-1 inh inactive.
Screening Cc1ccc2[nH]c(C)c(/C=N/Nc3nc4ccccc4s3)c2c1 returned SKKanGAS inh inactive, tim23-1 inh inactive, PfHsp90 yeast 2 105.8, V-ATPase pHluor inactive, TIM10 inh 41.9, tim10-1 inh inactive and tim10 confirm 59.2.
For Cc1[nH]c2ccccc2c1/C=N/Nc1nc(Nc2ccc(F)cc2)nc(N2CCOCC2)n1 the results were SKKanGAS inh inactive, tim23-1 inh inactive, PfHsp90 yeast 2 inactive, V-ATPase pHluor inactive, TIM10 inh 53, tim10-1 inh inactive and tim10 confirm 34.
CCCCCOC(=O)C1=C(C)NC(=O)NC1c1ccc(N(C)C)cc1 (stereo not drawn) was read as SKKanGAS inh inactive, tim23-1 inh inactive, PfHsp90 yeast 2 inactive, V-ATPase pHluor inactive, TIM10 inh inactive and tim10-1 inh inactive.
For CCOc1ccc(-c2nc3n(c(=O)c2C#N)CCCS3)cc1 the results were SKKanGAS inh 57.6, tim23-1 inh inactive, PfHsp90 yeast 2 inactive, V-ATPase pHluor inactive, TIM10 inh 97.3, tim10-1 inh inactive and tim10 confirm inactive.
`O=C(C1CCCN(S(=O)(=O)c2ccc(Cl)cc2)C1)N(Cc1cccs1)C1CC1` (stereo not drawn) gave SKKanGAS inh inactive, tim23-1 inh inactive, PfHsp90 yeast 2 inactive, V-ATPase pHluor inactive, TIM10 inh 43, tim10-1 inh inactive and tim10 confirm inactive.
`COc1ccc(NC(=O)c2ccc(NC(=O)c3nc4nc(C)cc(C)n4n3)cc2)cc1` gave tim23-1 inh inactive, PfHsp90 yeast 2 inactive, V-ATPase pHluor inactive, TIM10 inh 42.5, tim10-1 inh inactive and tim10 confirm inactive.
Screening O=C(c1cc(COc2cccc(C(F)(F)F)c2)on1)N1CCC(Oc2cccnc2)CC1 returned SKKanGAS inh inactive, tim23-1 inh inactive, PfHsp90 yeast 2 inactive, V-ATPase pHluor inactive, TIM10 inh 43, tim10-1 inh inactive and tim10 confirm 43.
For COC(=O)Cc1c(C)c2cc(Cl)c(OC(=O)c3ccco3)cc2oc1=O the results were SKKanGAS inh inactive, tim23-1 inh inactive, PfHsp90 yeast 2 inactive, V-ATPase pHluor inactive, TIM10 inh 54.3, tim10-1 inh inactive and tim10 confirm 40.5.
Screening Oc1ccc(C=NNc2ccccn2)c(O)c1 returned PfHsp90 yeast 2 inactive and V-ATPase pHluor inactive.
`Clc1ccc(CN=C2Nc3ccccc3CS2)cc1` gave SKKanGAS inh inactive, tim23-1 inh inactive, PfHsp90 yeast 2 inactive, V-ATPase pHluor inactive, TIM10 inh 41, tim10-1 inh inactive and tim10 confirm 32.
Screening COc1ccc(S(=O)(=O)N(Cc2nc3ccccc3c(=O)[nH]2)C2CCCC2)cc1 returned SKKanGAS inh inactive, tim23-1 inh inactive, PfHsp90 yeast 2 inactive, V-ATPase pHluor inactive, TIM10 inh 42, tim10-1 inh inactive and tim10 confirm inactive.
`CCC1CCCCN1CCCNC(=O)Cn1c(=O)c2cccn2c2cccnc21` (stereo not drawn) gave SKKanGAS inh inactive, tim23-1 inh inactive, PfHsp90 yeast 2 inactive, V-ATPase pHluor inactive, TIM10 inh inactive and tim10-1 inh inactive.
For NC(=O)c1ccccc1O the results were SKKanGAS inh inactive, tim23-1 inh inactive, PfHsp90 yeast 2 inactive, V-ATPase pHluor inactive, TIM10 inh inactive and tim10-1 inh inactive.
Screening CSc1nc(-c2ccccc2)nn1C(=O)c1ccc(Cl)cc1 returned SKKanGAS inh inactive, tim23-1 inh inactive, PfHsp90 yeast 2 inactive, V-ATPase pHluor inactive, TIM10 inh 48.5, tim10-1 inh inactive and tim10 confirm inactive.
Screening O=C(Nc1ccc2oc(-c3ccccc3)nc2c1)c1ccc2c(c1)OCCO2 returned SKKanGAS inh inactive, tim23-1 inh inactive, PfHsp90 yeast 2 inactive, V-ATPase pHluor inactive, TIM10 inh 46, tim10-1 inh inactive and tim10 confirm 52.
`Cc1ccc(S(=O)(=O)NNC(=O)c2ccncc2)cc1` gave SKKanGAS inh inactive, tim23-1 inh inactive, PfHsp90 yeast 2 inactive, V-ATPase pHluor inactive, TIM10 inh inactive and tim10-1 inh inactive.
For COc1ccc(Nc2cc(Nc3cc(OC)c(OC)c(OC)c3)ncn2)cc1 the results were SKKanGAS inh inactive, tim23-1 inh inactive, PfHsp90 yeast 2 inactive, V-ATPase pHluor inactive, TIM10 inh inactive and tim10-1 inh inactive.
For COc1ccc(OC)c(/C=C/C(=O)OCC(=O)NCc2cccs2)c1 the results were tim23-1 inh inactive, V-ATPase pHluor inactive, TIM10 inh 40.8, tim10-1 inh inactive and tim10 confirm inactive.
For CC1CCN(c2ccccc2NC(=S)NC(=O)c2ccco2)CC1 the results were SKKanGAS inh inactive, tim23-1 inh inactive, PfHsp90 yeast 2 inactive, TIM10 inh 43, tim10-1 inh inactive and tim10 confirm 40.
Screening CC(C)(C)Sc1ccc([N+](=O)[O-])cc1C(=O)Nc1ccncc1 returned SKKanGAS inh inactive, tim23-1 inh inactive, PfHsp90 yeast 2 inactive, V-ATPase pHluor inactive, TIM10 inh inactive and tim10-1 inh inactive.
`Cc1cc(NC(=O)Nc2cccc([N+](=O)[O-])c2)no1` gave SKKanGAS inh inactive, tim23-1 inh inactive, PfHsp90 yeast 2 inactive, V-ATPase pHluor inactive, TIM10 inh inactive and tim10-1 inh inactive.
For C/C(Cl)=C\Cn1c(O)c(N=NC(N)=S)c2cc(Br)ccc21 the results were SKKanGAS inh 80, tim23-1 inh inactive, PfHsp90 yeast 2 inactive, V-ATPase pHluor inactive, TIM10 inh 42, tim10-1 inh inactive and tim10 confirm 48.
Screening COc1ccc(NC(=O)CSc2nc3nc(C)cc(C)n3n2)cc1 returned SKKanGAS inh inactive, tim23-1 inh inactive, PfHsp90 yeast 2 inactive, V-ATPase pHluor inactive, TIM10 inh inactive and tim10-1 inh inactive.
CCS(=O)(=O)N1Cc2ccccc2CC1C(=O)Nc1nc(C)cs1 (stereo not drawn) was read as SKKanGAS inh inactive, tim23-1 inh inactive, PfHsp90 yeast 2 inactive, V-ATPase pHluor inactive, TIM10 inh inactive and tim10-1 inh inactive.
CCOc1ccccc1C(C(=O)NC1CCCCC1)N(C(=O)c1csnn1)C1CC1 (stereo not drawn) was read as SKKanGAS inh inactive, tim23-1 inh inactive, PfHsp90 yeast 2 inactive, V-ATPase pHluor inactive, TIM10 inh inactive and tim10-1 inh inactive.
